# Data taken from PubChem BioAssay.
# Values without a mark were called inactive. No rule for the calls is given here.
# Biological target: Pantothenate synthetase (Mycobacterium tuberculosis (strain ATCC 25618 / H37Rv)) (UniProt P9WIL5)
# Assay: Coupled enzyme confirmation of inhibitors against recombinant Mtb PanC (AID 375);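 also: 0% = full reaction with vehicle and 100% = no enzyme background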
# Conditions: coupled enzyme assay; at 10 µM, active compounds read high
# Pantothenate synthetase (Mycobacterium tuberculosis (strain ATCC 25618 / H37Rv)), sequence (P9WIL5 whole entry, looked up): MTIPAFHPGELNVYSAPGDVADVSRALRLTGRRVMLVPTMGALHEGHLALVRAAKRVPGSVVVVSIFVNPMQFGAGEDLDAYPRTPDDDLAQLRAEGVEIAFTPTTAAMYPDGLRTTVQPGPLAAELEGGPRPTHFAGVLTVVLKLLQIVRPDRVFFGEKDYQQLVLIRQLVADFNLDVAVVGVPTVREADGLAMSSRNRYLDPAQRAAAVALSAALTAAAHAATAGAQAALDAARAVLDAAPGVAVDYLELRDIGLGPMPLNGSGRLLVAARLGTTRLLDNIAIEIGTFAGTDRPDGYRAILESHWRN
row,Structure (SMILES),inhibition [%]
1,CC(CCC(=O)Nc1nncs1)C(=O)O (centres undefined),1
2,COCCNS(=O)(=O)c1cc(F)ccc1OC,0
3,CS(=O)(=O)NCCSCc1c(F)cccc1Cl,3
4,Cc1ccc(NC(=O)c2ccccc2F)nc1,2
5,COC(=O)CCC(=O)Nc1ccc(S(=O)(=O)N2CCCCCC2)cc1,0
6,COCc1[nH]nc2c1C(c1cc(OC)c(O)c(OC)c1)C(C#N)=C(N)O2 (centres undefined),0
7,CCOC(=O)c1ccc2ncc(C(=O)OCC)c(NCCN(C)C)c2c1,0
8,CN(C)c1cccc2c(S(=O)(=O)Nc3ccccn3)cccc12,1
9,Cc1ccccc1NC(=O)C1CC(=O)N(c2ccccc2F)C1 (centres undefined),1
10,CC(C(=O)c1ccccc1)n1cnc2ccccc2c1=O (centres undefined),9
11,O=c1c2ccccc2nc2n1CCN2,0
12,COC(=O)[C@H](C)NC(=O)Nc1cc(OC)ccc1OC,0
13,CN1CC=C2C(C#N)=C(N)C(C#N)(C#N)[C@H](c3cccc(Cl)c3)C2C1 (some centres undefined),0
14,C=CCSc1nc2sc(C)c(C)c2c(=O)[nH]1,10
